# According to PubChem BioAssay (NCATS):
# Results filed as inconclusive are left out. A number with no mark means an inactive call. Calls of active or inactive are those of the source. The call rests on the fitted dose curve; in most records, active means well fitted cell-killing curve with a large enough effect; inconclusive means small, poorly fitted or top-dose-only effect, or effect the other way; inactive means no such curve, though single readings can be large or run the other way.
# Experiment: Quantitative High-Throughput drug screen in 47 multiple myeloma cell lines against the NCATS MIPE library collection: FR4_PLB cell viability assay (AID 1918924; further: nearly all actives have a fitted effect of over 35% in size)
# Details: FR4_PLB myeloma cells viability, CellTiter-Glo ATP, 48 h; series mostly up to 45.8 µM; viability (% of DMSO control): at the top concentration
# Excerpt: PI: Beverly A. Mock Ph.D.
# Laboratory of Cancer Biology and Genetics,
# Center for Cancer Research, National Cancer Institute,
# National Institute of Health, Bethesda, Maryland
# Drug resistance and disease progression are common in multiple myeloma (MM) patients, underscoring the need for new therapeutic combinations. […] We hypothesized that effective combinations would reduce MYC expression and enhance p16 activity. […] These preclinical data identify potentially useful drug combinations for evaluation in drug-resistant MM and reveal potential mechanisms of combined drug sensitivity.
# Described herein is the primary MIPE qHTS used to cherrypick compounds. Validated compounds were then further tested for potential synergistic activiy.
# [1] Peat TJ, Gaikwad SM, Dubois W, Gyabaah-Kessie N, Zhang S, Gorjifard S, Phyo Z, Andres M, Hughitt VK, Simpson RM, Miller MA, Girvin AT, Taylor A, Williams D, D'Antonio N, Zhang Y, Rajagopalan A, Flietner E, Wilson K, Zhang X, Shinn P, Klumpp-Thomas C, McKnight C, Itkin Z, Chen L, Kazandijian D, Zhang J, Michalowski AM, Simmons JK, Keats J, Thomas CJ, Mock BA. Drug combinations identified by high-throughput screening promote cell cycle transition and upregulate Smad pathways in myeloma. Cancer Lett. 2023 Aug 1;568:216284. doi: 10.1016/j.canlet.2023.216284. Epub 2023 Jun 24. PMID: 37356470; PMCID: PMC10408729.
# SEQUENCE No. (e.g., 1, 2, 3, etc.); […] (e.g., Cells, Incubation, Reagent, etc.); VALUE and DESCRIPTION.
# 1; Cells; 5 uL; white, solid bottom 1536-well Greiner assay plate.
# 2; Compounds; 23 nL; Kalypsis pin tool (Wako USA) equipped with a 1536-well pin head to transfer to the assay plates.
# 3; Incubation; 48 hours; 37C incubation.
# 4; Reagent;5uL; CellTiter Glo (Promega).
# 5; Detector; 425V; Luminescence; Viewlux PerkinElmer.
# NOTES (numbers refer to Sequence numbers above)
# 1. The cell-based screening methods employed in this study were like those previously published. Briefly, the corresponding myeloma cell lines were screened in 1,536-well plates with 500 cells, 5-uL per well for inhibition of cell viability (assessed by measuring ATP levels with CellTiterGlo).
# 2. NCATS MIPE 4.0 library of approved and investigational drugs were added using the Kalypsis pin tool. Wells treated with DMSO only for 100% viability and media only wells for 0% viability were used as controls.
# 3. The assay plates were covered and incubated for 48 hours in a 37C, 5% CO2 incubator with controlled humidity.
# 4. After 48 hours, CellTilter-GloTM luminescent substrate mix (Promega) reagent was added to the assay plate and plates we incubated for 5 min at room temperature.
# 5. Signal was measured as median relative luminescence units on a ViewLux (PerkinElmer) multiplate reader.
# [1] Heske CM, Davis MI, Baumgart JT, Wilson K, Gormally MV, Chen L, Zhang X, Ceribelli M, Duveau DY, Guha R, Ferrer M, Arnaldez FI, Ji J, Tran HL, Zhang Y, Mendoza A, Helman LJ, Thomas CJ. Matrix Screen Identifies Synergistic Combination of PARP Inhibitors and Nicotinamide Phosphoribosyltransferase (NAMPT) Inhibitors in Ewing Sarcoma. Clin Cancer Res. 2017 Dec 1;23(23):7301-7311. doi: 10.1158/1078-0432.CCR-17-1121. Epub 2017 Sep 12. PMID: 28899971; PMCID: PMC6636827.
# Potency means the concentration at half of the fitted maximal effect.
Compound,viability (% of DMSO control),Potency
CO[C@H]1O[C@@H]2O[C@@]3(C)CC[C@@H]4[C@@H](C)CC[C@@H]([C@H]1C)[C@@]24OO3,97.6%,
O=C(c1ccc(C(=O)N2CCC(N3CCCC3)CC2)c(Nc2ccccc2)c1)N1CCC(N2CCCC2)CC1,135%,
C[C@]12CC[C@@H]3c4ccc(O)cc4CC[C@H]3[C@H]1[C@@H](O)[C@@H](O)[C@H]2O,141%,
CC1(C)CC(=O)c2c(C(F)(F)F)nn(-c3ccc(C(N)=O)c(NC4CCC(O)CC4)c3)c2C1 (stereo not given),,0.059 µM (active)
Nc1ncnc2c1c(-c1cccc(OCc3ccccc3)c1)cn2C1CC(CN2CCC2)C1 (stereo not given),,16.6 µM (active)
COC1CCC(C(=O)c2ccc3nc4c(cc3c2)CCCO4)CC1 (stereo not given),,26.4 µM (active)
COc1c(C)c2c(c(O)c1CC=C(C)CCC(=O)OCCN1CCOCC1)C(=O)OC2,,5.26 µM (active)
C[C@@H]1O[C@@H](O[C@H]2CC[C@@]3(C)[C@H](CC[C@@H]4[C@H]3C[C@@H](O)[C@]3(C)[C@@H](C5=CC(=O)OC5)CC[C@]43O)C2)C[C@H](O)[C@@H]1O[C@H]1C[C@H](O)[C@H](O[C@H]2C[C@H](O)[C@@H](O)[C@@H](C)O2)[C@H](C)O1 (stereo in doubt),,0.0762 µM (active)
COc1cc(CNC(=O)CCCCC=CC(C)C)ccc1O,111%,
CCC(=C(CC)c1ccc(O)cc1)c1ccc(O)cc1,,8.33 µM (active)
NC(=O)c1noc([C@H](CCCC2CCCCC2)CC(=O)NO)n1,,6.62 µM (active)
CC(=O)OCC(=O)[C@@]12OC(C)(C)O[C@H]1C[C@H]1[C@@H]3C[C@H](F)C4=CC(=O)C=C[C@]4(C)[C@@]3(F)[C@@H](O)C[C@@]12C,99.1%,
CN(C)c1ccccc1CN1CCCN(Cc2ccccc2N(C)C)C1c1ccncc1,,18.7 µM (active)
C[C@@H](O)[C@H]1C(=O)N2C(C(=O)OCOC(=O)C(C)(C)C)=C(SC3CN(C4=NCCS4)C3)[C@H](C)[C@H]12,94.1%,
CN(C)CCOc1ccc(-c2nc(-c3ccc4c(c3)CCC4=NO)c(-c3ccncc3)[nH]2)cc1,,18.7 µM (active)
CC(C)CNc1ccnc(NCc2csc(-c3ccccc3)n2)n1,,16.6 µM (active)
CN1CCN(c2ncc(-c3cc(Cl)cc(Cl)c3Cl)c(N)n2)CC1,123%,
CC(C)[C@H](O)C(=O)N[C@@H](C)C(=O)N[C@@H]1C(=O)N(C)CCc2ccccc21,96.8%,
COc1ccc2c(c1)CC[C@H]1[C@@H]2CC[C@]2(C)[C@@H](NCCCCCCN3C(=O)C=CC3=O)CC[C@H]12,112%,
CC1(C)C(N(O)C(=O)Nc2ccc(Cl)cc2)N(c2ccc(Cl)cc2)C(=O)N1CC(=O)NN=CC=Cc1ccc([N+](=O)[O-])o1 (stereo not given),,13.2 µM (active)

Compound,viability (% of DMSO control),Potency
O[C@@H](COc1cccc2ncccc12)CN1CCN(C2c3ccccc3[C@@H]3[C@H](c4ccccc42)C3(F)F)CC1 (stereo not given in full),,23.5 µM (active)
CCCCCCCCCCCCCCCC(=O)O[C@H]1[C@@H](O)[C@@H](O)[C@@H]([C@H](NC(=O)[C@@H]2C[C@@H](CCC)CN2C)[C@H](C)Cl)O[C@@H]1SC,98.8%,
COc1ccc(-c2cc(=O)c3c(O)cc(O[C@@H]4O[C@H](CO[C@@H]5O[C@@H](C)[C@H](O)[C@@H](O)[C@@H]5O)[C@@H](O)[C@H](O)[C@@H]4O)cc3o2)cc1O,124%,
Cn1c(=O)c(-c2c(Cl)cccc2Cl)cc2cnc(Nc3cccc(C(=O)O)c3)nc21,,5.26 µM (active)
CCN(CCO)CCCOc1ccc2c(Nc3cc(CC(=O)Nc4cccc(F)c4)[nH]n3)ncnc2c1,82.5%,
CCC=CC[C@H]1C(=O)CC[C@@H]1CC(=O)OC,117%,
COc1ccc(-c2nc3ccc(C4=NNC(=O)CC4C)cc3[nH]2)cc1 (stereo not given),117%,
CCn1c(-c2nonc2N)nc2cncc(CNC3CCNCC3)c21,118%,
Cc1[nH]c(C=C2C(=O)Nc3ccc(S(=O)(=O)N(C)c4cccc(Cl)c4)cc32)c(C)c1C(=O)N1CCN(C)CC1,,26.4 µM (active)
N[C@@H](CC(=O)N1CCn2c(nnc2C(F)(F)F)C1)Cc1cc(F)c(F)cc1F,106%,
Cc1cn([C@@H]2C[C@@H](O)[C@H](CO)O2)c(=O)[nH]c1=O,138%,
N#CC(=C1Nc2ccccc2S1)c1ccnc(OCc2ccc(CN3CCOCC3)cc2)n1,,23.5 µM (active)
CC1(COc2ccc3c(c2)ncn3-c2ccc3cccc(N4CCC(N)CC4)c3n2)COC1,,1.48 µM (active)
O=C(c1ccc(F)c(F)c1Nc1ccc(I)cc1F)N1CC(O)([C@H]2CCCCN2)C1,,20.9 µM (active)
O=C(Nc1cccc(Cl)c1)Nc1ncc(CCNc2ncnc3ccsc23)s1,,6.62 µM (active)
CNc1nc(Nc2ccc(C(=O)N3CCOCC3)cc2OC)ncc1Cl,110%,
CNC(=O)c1ccc2c(C(=Nc3cccc(CN(C)C)c3)c3ccccc3)c(O)[nH]c2c1,101%,
O=C(Nc1ncc(SCCN2CCCC2)s1)[C@]1(c2ccc(S(=O)(=O)C3CC3)cc2)C[C@@H]1C1CCCCC1,,18.7 µM (active)
COc1cc2ncn(-c3cc(OCc4ccccc4S(C)(=O)=O)c(C#N)s3)c2cc1OC,121%,
C[C@@H](N)c1ccc(C(=O)Nc2ccnc3[nH]ccc23)cc1,,26.4 µM (active)
